For 57 molecules, inhibition results are on record in PubChem BioAssay AID588475 (Sanford-Burnham Center for Chemical Genomics, 2011).

Out of some 350,000 compounds screened, about 2,100 (0.6%) were called active. The sample holds actives, similar compounds and a random draw of the others, so the mix is not that of the screen. Unmarked numbers belong to inactive results.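 Rule for the calls: active = inhibition of the ligand-induced calcium signal above about 50% at the single tested concentration (limit read from the data); inactive = the rest.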

This assay can be described thus: blockers of CRF-evoked CRF-R2/CRF-BP calcium response – cell-based, HEK293, calcium dye fluorescence, uHTS, primary screen (AID 588475). The settings on record: CRF-induced calcium fluorescence, at 11.8 µM, stronger effect = higher value.
By inhibition is commonly meant the drop in the measured response relative to a control, in per cent. Take `Cc1ccccc1N1CCN(C2CCCN(C(=O)c3ocnc3C)C2)CC1` (configuration not stated): the inhibition is 1%. Next, `O=C(Cc1ccc(Br)cc1)NCCc1ccccc1`: -0.6%; `Cc1ccccc1C(CC(=O)c1cccs1)C(C#N)C#N` (configuration not stated): -24.6%; `COc1cccc(CNC(=O)CCC2CCCN(C(=O)c3ccoc3C)C2)c1` (configuration not stated): -2.45%. With `CC(C)Oc1ccc(Cc2n[nH]c(=S)n2Cc2ccccc2)cc1Cl`, the inhibition was 2.65%. Next, `O=S(=O)(CCc1nc2ccccc2o1)c1ccc(Cl)cc1`: -6.01%; `Clc1ccc(Cl)c(Oc2ccc(Oc3nc(Cl)ccc3Cl)cc2)n1`: 55.5% (active); `CCCc1nc(SCC(=O)Nc2ccccc2OC)c2c(=O)n(C)c(=O)n(C)c2n1`: -6.56%. In the case of `COC(=O)c1ccc(OC(=O)c2nn(C)cc2Cl)c(OC)c1`, the inhibition was 90.2% (active). Next, `Cc1nc2c(-c3ccccc3)c(C)[nH]n2c(=O)c1Cl`: 42.5%. Next, `CSc1nnc(NC(=O)c2nc(S(=O)(=O)Cc3ccc(C)cc3)ncc2Cl)s1`: 25.7%; `COC(=O)Cn1cnc2scc(-c3ccc(C)c(C)c3)c2c1=O`: 0.19%; `O=C(O)c1cc([N+](=O)[O-])c(Nc2cccc3ccccc23)c([N+](=O)[O-])c1`: 42.1%. Next, `Cc1ccc(NS(=O)(=O)c2ccc(N/N=C/c3ccccc3OCC(=O)O)c([N+](=O)[O-])c2)c(C)c1`: 63.5% (active); `CC(=O)n1cc([C@H]2C=C(C(=O)N3CCOCC3)O[C@@H](OCc3ccc(CO)cc3)C2)c2ccccc21`: -5.43%; `COc1cc(-c2nnc(NC(=O)C3=COCCO3)o2)cc(OC)c1OC`: -9.37%. Consider `Cc1ccc(C(=O)Nc2ncccc2C)cc1S(=O)(=O)N1CCOCC1`, for which the inhibition is -0.48%. Next, `CC(C)OP(=O)(OC(C)C)C(Nc1ccccc1)c1cccc([N+](=O)[O-])c1` (configuration not stated): -23.4%. Next, `COc1cc(C)nc(N2CCCC(C(=O)NCC(C)C)C2)n1` (configuration not stated): -9.18%; `O=C(Nc1ccccc1N1CCOCC1)c1ccncc1`: 4.16%; `CC(C)NC(=O)CSc1ccccc1C(=O)NCc1ccc2c(c1)OCO2`: 17%. Next, `Cc1nc2c(C(=O)NCc3ccc4c(c3)OCO4)c[nH]n2c(=O)c1Cc1ccccc1F`: 53.2% (active); `COc1cccc(CNC(=O)CCC2CCCN(C(=O)c3ccc(F)c(Cl)c3)C2)c1` (configuration not stated): 6.37%.

Regarding `Cn1nc(-c2ccccc2)c2cc([N+](=O)[O-])ccc21`, the inhibition is -1.55%. Next, `COc1cccc(NC(=O)c2cc(S(=O)(=O)N3CCc4ccccc43)cn2C)c1`: 82.7% (active); `COc1cc(/C=C(/NC(=O)c2ccc(Cl)cc2Cl)C(=O)O)cc(OC)c1OC`: -5.5%; `O=C(CSc1nnc(CNC(=O)c2ccc(F)cc2)o1)Nc1ccc2c(c1)OCO2`: -5.95%. Turning to `COc1ccc2[nH]c(=O)c(CN(Cc3cccnc3)S(=O)(=O)c3ccccc3F)cc2c1`, the inhibition is -7.64%. In the case of `CC(CO)(CO)NC(=O)c1ccc(=O)[nH]n1`, the inhibition is 2.66%. On to `O=C(Nc1cc(-c2ccccc2)nn1-c1ccccc1F)c1ccc([N+](=O)[O-])cc1`, for which the inhibition is -5.97%. Next, `OCC1OC(n2cnc3c(N4CCCC4)ncnc32)C(O)C1O` (configuration not stated): -7.64%; `Cc1cc(-c2nnc(SCC(=O)Nc3ccc(S(N)(=O)=O)cc3)n2N)n[nH]1`: 9.63%; `CN(C)CCCN(Cc1cc2cc3c(cc2[nH]c1=O)OCCO3)C(=O)NC1CCCCC1`: -6.7%.

With `O=C(CCCn1c(=O)c2sccc2n(CC(=O)NCC2CCCO2)c1=O)NCc1ccco1` (configuration not stated), the inhibition is -17.3%. For the molecule `CCC(C)C(NC(=O)C1CCC(=O)N1C(=O)OCc1ccccc1)C(=O)NC(C(=O)N1CCCC1C(N)=O)C(C)CC` (configuration not stated), the inhibition was 2.28%.

Take `Cc1cccc(OC(C)C(=O)N2CCc3ccccc3C2)c1` (configuration not stated): the inhibition was 16.6%. Next, `COc1ccc(S(=O)(=O)N2CCOCC2)cc1NC(=O)CC1CC2CCC1C2` (configuration not stated): 80.4% (active); `O=C(OC1CCCCC1=O)c1cccc(S(=O)(=O)NCc2ccccc2)c1` (configuration not stated): 12.8%; `COc1ccc(S(=O)(=O)N2CCc3ccccc32)cc1C(=O)Nc1cc(S(C)(=O)=O)ccc1Cl`: 2.64%. Next, `CCc1ccc(NC(=O)CC2C(=O)NCCN2C(=S)Nc2ccccc2)cc1` (configuration not stated): -42.6%; `O=C(O)C(NS(=O)(=O)c1cccc2nsnc12)c1ccccc1` (configuration not stated): 8.07%; `O=[N+]([O-])c1ncc(Br)cc1Nc1ccccc1`: 17.9%. Take `O=C(NNS(=O)(=O)c1ccc(F)cc1)c1ccc([N+](=O)[O-])cc1Cl`: the inhibition was 0.78%. Next, `COc1ccc(-n2nnnc2SCC(=O)c2ccc(OC)c(OC)c2)cc1`: 51.1% (active).

As to `COc1ccc(Cl)cc1NC(=O)CN(C)C(=O)c1cc2ccccc2cc1OC`, the inhibition is 9.16%. Next, `COc1cccc(NC(=S)NC(=O)c2c(Cl)c(C)nn2C)c1`: -4.16%; `COC(=O)c1ccccc1NS(=O)(=O)c1ccc2[nH]c(=O)[nH]c2c1`: 17.7%. In the case of `Cc1ccc(/C=N/NC(=S)Nc2cccc(S(=O)(=O)N(C)C)c2)o1`, the inhibition was 82.9% (active). Next, `COc1ccc(NC(=O)CSc2nnnn2-c2cccc(OC)c2)cc1`: 8.16%; `Cc1oc2c(c1C(=O)N1CCOCC1)C(=O)c1ccccc1C2=O`: 3.77%; `CCn1cc(/C=C(\NC(=O)c2cc(OC)c(OC)c(OC)c2)C(=O)N2CCN(C)CC2)c2ccccc21`: -8.31%. Next, `COc1ccc(/C=C2\CCc3ccccc3C2=O)c(OC)c1OC`: 89.8% (active); `COC(=O)Nc1ncc(CN2C(=O)c3ccccc3C2=O)s1`: -1.89%.

For `CCOc1ccc(NC(=O)COc2ccc(C(=O)N3CCC(C(N)=O)CC3)cc2OC)cc1`, the inhibition is -31.7%. Next, `NC1=NC(=O)S/C1=C\c1ccc(O)cc1`: 51% (active); `O=C(NCC(F)(F)F)c1ccc(S(=O)(=O)NCCc2ccc3c(c2)OCCO3)cc1`: 2.25%.

Turning to `N#CCc1c[nH]c2ccc([N+](=O)[O-])cc12`, the inhibition is 2.31%.
